# Measured values reported in ChEMBL document CHEMBL4513216, “Probing the Open Global Health Chemical Diversity Library for Multistage-Active Starting Points for Next-Generation Antimalarials” (ACS Infect Dis, 2020).
# In all, about 69,000 compounds went through this assay and about 8,600 (12%) showed an effect of 50% or more. The entries come from a sample that favours strong results as a whole.
# Tested on: Plasmodium berghei
# Assay: Screen against P. berghei liver stage (PbLuc), transformed with Luciferase, at 10uM
# Assay type: functional, HepG2
# Details: tested at 10 uM
row,Structure (SMILES),INHIBITION [%]
1,CCOCCNC(=O)c1cccnc1N1CCCC1c1ccccn1 (configuration not stated),-31
2,c1ccc(-c2cnc(CN(Cc3cccnc3)CC3CCCO3)o2)cc1 (configuration not stated),-5.26
3,CN(C)[C@H]1CN(C(=O)c2ccc3sc4c(c3c2)CCNC4=O)C[C@@H]1O,-26
4,Cc1nn(CCO)c(C)c1CNC1CCOc2ccccc21 (configuration not stated),13
5,Cc1n[nH]c2ncc(CNC3CCCN(c4ncccn4)C3)cc12 (configuration not stated),73.5
6,FC1(F)CCN(c2ccccc2)CC12CCN(c1ncccn1)C2 (configuration not stated),-15.3
7,COc1ccc(OC)c(C(=O)N2CCCCC2Cn2cccn2)c1 (configuration not stated),14.4
8,COC(=O)c1sc2cccc(F)c2c1CNC(=O)C1CCCO1 (configuration not stated),-1.37
9,Cn1cc(-c2cnc(-c3ccnn3C)nc2)cc1C(=O)N1CCCC1,-4.26
10,Nc1nc2c(c(NC(=O)Nc3ccccc3)n1)CCCC2,32.1
11,COc1cc(C(=O)N(Cc2ccco2)C2CC2)cc(OC)c1OC,53.4
12,CCC(C)N(Cc1cccnc1)C(=O)c1ncccc1O (configuration not stated),39.9
13,c1ccc(-c2cc(CN3CCCCCC3c3ccco3)on2)nc1 (configuration not stated),-15
14,Cc1ccc(CN(CCN(C)C)C(=O)Nc2cc(C(N)=O)ccc2C)s1,19.2
15,CC(C)NC(=O)N1CCC(c2nnc3ccc(C(=O)N(C)C)cn23)C1 (configuration not stated),-7.24
16,CSc1cc2c(cc1NC(=O)NCc1ccncc1)OCCO2,8.4
17,Cc1cnn(CC2CCCN2C(=O)Cc2c(C)noc2C)c1 (configuration not stated),29.4
18,Clc1cc(CN2CCCN3CCCC3C2)c2ncccc2c1 (configuration not stated),55
19,Clc1ccccc1-c1cc(CNc2ncnc3c2CCNCC3)no1,88.2
20,Cc1cc2ccccc2n1CCC(=O)N1CCCC2(CC1)CNC(=O)O2 (configuration not stated),65.7
21,CCCN1CCCN(C(=O)Nc2ccc3c(c2)OCO3)CC1,-42.1
22,Cc1cc(C(=O)N2CCn3cc(CN4CCCC4)nc3C2)no1,13.6
23,O=C1CCCN1CC1CN(C(=O)N2CCOCC2)Cc2nccn2C1 (configuration not stated),34.4
24,COc1c(CNC2CCc3cc(F)ccc32)c(C)nn1C (configuration not stated),35.8
25,O=c1c2sccc2nc2n1CCN(Cc1cccs1)CC2,-3.41
26,CCC1CCCN(C(=O)NCc2cccnc2-n2cccn2)C1 (configuration not stated),33.8

row,Structure (SMILES),INHIBITION [%]
1,O=C1CC(NS(=O)(=O)c2cccc(F)c2)CN1 (configuration not stated),10.7
2,CC1(C)CC(N(Cc2ccccc2)Cc2ncc[nH]2)CC(C)(C)N1,10.26
3,Cc1cnn(CC2CCCN2Cc2cc(=O)n3cccc(C)c3n2)c1 (configuration not stated),42.9
4,CC(C)[C@@H]1CN(Cc2ccsc2)C[C@H]1NS(=O)(=O)N(C)C,50.1
5,CCn1cc(-n2cc3nc(N4CCN(C)CC4)[nH]cc-3c2=O)cn1,-5.53
6,Cn1cc(Cl)cc1C(=O)N1CCCN(Cc2ccccc2)CC1,16.97
7,CO[C@@H]1CCN(C2CCOCC2)C[C@@H]1Cc1ccccc1,-84.9
8,CCc1nc(C)sc1CN1CC[C@](C)(O)[C@H](C)C1,48.5
9,CC(O)(CN1CCN(CCO)CC1)c1cccc(C(F)(F)F)c1 (configuration not stated),-14
10,CC(=O)N1CC(C)CN(C(=O)c2cscn2)c2ccccc21 (configuration not stated),-5.26
11,c1cnc(N2CCC(c3csc(Nc4cnccn4)n3)CC2)nc1,76.7
12,CCOC1COC2(CCN(Cc3ccc(F)cc3)CC2)C1 (configuration not stated),-24.5
13,Cc1ccc(N2CC[C@H]3C[C@H](C(=O)NCc4ccco4)O[C@@H]3C2)cc1,40.1
14,CCN(CC)C(=O)CN(C)C1CCc2ccccc21 (configuration not stated),53.5
15,Cc1nn(C)c(Cl)c1C1CCCN1CC(=O)Nc1cccnc1 (configuration not stated),21.6
16,CN(C)C(=O)CN1CCOCC2(C1)CN(c1ncc(F)cn1)CCO2 (configuration not stated),10.6
17,CC(C)N(CCO)C(=O)C1CCC(=O)N(CCc2cccc(F)c2)C1 (configuration not stated),56.6
18,N#Cc1ccc(OC2CCN(C(=O)c3cncc(Br)c3)CC2)nc1,54.5
19,Cn1cc(N2C(=O)C[C@@H]3[C@@H]2CCN3C(=O)c2ccco2)cn1,12.2
20,O=C(C1CCCC1)N1CCC(Nc2ccncn2)CC1,49.9
21,O=C(c1ccc2[nH]cnc2c1)N1CCC(Oc2cccnc2)CC1,47.2
22,COc1ccc(C(=O)N(C)Cc2nnc3ccccn23)c(OC)c1OC,-8.11
23,COc1cccc(C(=O)NCc2ccccc2S(=O)(=O)N(C)C)c1,45.2
24,CCS(=O)(=O)N1CCC2(CC1)CC1(CCN(CCOC)CC1)C(=O)N2C,40.8
25,O=S(=O)(c1ccccc1)N1CCC2(CCCN2Cc2cccc(Cl)c2)C1 (configuration not stated),61.8
26,CO[C@@H]1CCN(Cc2cccs2)[C@H]1Cc1ccncc1,62.5
